# Laboratory results from PubChem BioAssay AID504408 (Broad Institute, 2011).
# About 5,200 (1.7%) of roughly 300,000 compounds were called active. This excerpt belongs to a sample that is enriched for actives. Values without a mark were called inactive.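 How the source made its calls: active means mean replicate activation of at least 50% with a set share of replicates each reaching 50%; inconclusive means only one of those two conditions met; inactive means mean below 50% and too few replicates reaching it.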
# Assay: HSF-1 activators, primary screen, NIH3T3-HGL cells, MG132 stress, luminescence, single point (AID 504408);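 further: 0% = median of the neutral control wells and 100% = twice that signal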
# Settings: NIH3T3-HGL HSF-1 luciferase reporter, MG132, 8 h; at 9 µM; hits give high values; 100% = twice DMSO control signal
row,SMILES,activation
1,NC(=O)COC(=O)/C=C/c1ccc2ccccc2n1,-46.9%
2,COc1ccc(-c2cc(C(=O)n3cnc4ccccc43)c3ccccc3n2)cc1,-1.65%
3,CCOc1ccc2ccccc2c1/C=N/NC(=O)c1c(C)cc(C)[nH]c1=O,23.9%
4,CCOC(=O)C(C)n1cnc2sc(C)c(C)c2c1=O (configuration not stated),6.07%
5,Cc1nn(C)cc1/C=N/NC(=O)c1sc2ccccc2c1Cl,3.1%
6,CCCCn1c(N)c(N(CC(C)C)C(=O)c2ccc(Br)o2)c(=O)[nH]c1=O,-5.41%
7,CCC(=O)N1CCc2cc(Br)c(S(=O)(=O)NCCN3CCCCC3CC)cc21 (configuration not stated),-1.08%
8,CCN1C(=O)[C@H]2[C@@H](c3ccc(C)cc3)N3C(=O)N(c4cccc(Br)c4)C(=O)[C@@]3(CC)[C@H]2C1=O,-10.8%
9,O=S(=O)(Nc1ccc(O)c2ccccc12)c1ccc(OC(F)(F)F)cc1,-68.7%
10,Cc1nc2ccccc2cc1C(=O)N/N=C/c1ccc([N+](=O)[O-])cc1,10.7%
11,CC(C)c1cc(C(=O)N/N=C/C(Br)=C/c2ccccc2)n[nH]1,40.2%
12,Cc1cc(C)c2nc(NC(=O)C3CCCO3)sc2c1 (configuration not stated),61.5% (active)
13,CC(=O)c1sc(NC(=O)CCCOc2ccccc2C)nc1C,35.1%
14,Cc1ccc(-c2nn(-c3ccccc3)cc2C(=O)NCCCN2CCCC2=O)cc1,-4.32%
15,CC(C)CCNC(=O)c1ccc2c(Cl)c3c(nc2c1)CCC3,-56.3%
16,COc1ccc(CCNC(=O)C(=O)NCC2CCCN2S(=O)(=O)c2cccs2)cc1OC (configuration not stated),-2.01%
17,COc1ccc(S(=O)(=O)NCC(c2ccc(C)cc2)N2CCN(C)CC2)cc1OC (configuration not stated),5.43%
18,Cc1csc(NC(=O)CSc2nc(=O)n(CCCN(C)C)c3c2CCC3)n1,-4.76%
19,COc1ccc(CNS(=O)(=O)c2cc3c4c(c2)CCN4C(=O)CC3)cc1,30.7%
20,Cc1cc(C)c2c3c(sc2n1)C(c1ccccc1)C(C#N)=C(N)O3 (configuration not stated),-10.5%
21,CN(C)S(=O)(=O)c1ccc(N2CCCC2)c(C(=O)Nc2ccc(Br)cc2F)c1,14.1%
22,O=C(Cc1ccc(S(=O)(=O)N2CCOCC2)s1)NCCOc1ccccc1F,3.3%
23,Cc1ccc(-c2c3c(=O)n(C)c(=O)n(C)c3cn2-n2cnnc2)cc1,89.3% (active)

row,SMILES,activation
1,O=C(COc1ccccc1F)Nc1nc(-c2ccccn2)cs1,-13.1%
2,Cc1cc(C)cc(OCC(=O)O/N=C(\N)Cc2ccc([N+](=O)[O-])cc2)c1,59.9% (active)
3,COc1ccc(-c2cc(C(=O)N/N=C/c3cccnc3)c3ccccc3n2)c(OC)c1,5.29%
4,Cc1noc(C)c1CSCC(=O)Nc1ccc(Br)cc1Cl,1.94%
5,COc1ccc(C(C(=O)NC(C)(C)C)N(C(=O)Cn2nnc3ccccc32)c2ccc(C(C)=O)cc2)cc1O (configuration not stated),1.15%
6,N#Cc1ccc(C2N=C(c3ccccc3)NO2)cc1 (configuration not stated),56.2% (active)
7,COCn1c(COc2ccccc2)nc2ccccc21,23.9%
8,O=C(C(=O)N1CCc2ccccc2C1)N1CCc2ccccc2C1,2.97%
9,COc1ccc(CNC(=O)C(=O)N2CCC3(CC2)OCCN3S(=O)(=O)c2ccc(C)cc2)cc1,2.08%
10,Cc1onc(-c2ccccc2Cl)c1C(=O)OCc1nnc(-c2ccccc2)o1,23.4%
11,CC(Oc1ccc(F)cc1)C(=O)Nc1cc(S(=O)(=O)N2CCOCC2)ccc1N1CCN(C)CC1 (configuration not stated),-1.39%
12,CCC(=O)Nc1ccc2c(c1)nc(CCN1CCN(c3ccccn3)CC1)n2C,27.9%
13,C/C(CCC(=O)OC[C@H]1O[C@H](C#Cc2ccccc2)C=C[C@@H]1Oc1ccc(C)cc1)=N\OC[C@@H](O)[C@H]1O[C@@H]2OC(C)(C)O[C@@H]2[C@H]1O,61.7% (active)
14,Cc1ccc(O)c(CNc2nc3ccccc3n2C)c1,6.25%
15,COc1ccc(C(=O)Oc2ccc(-c3nnco3)cc2)cc1S(=O)(=O)N1CCOCC1,7.88%
16,COc1cc2ccccc2cc1C(=O)N1CCOCC1,-5.8%
17,S=C(c1ccc(-c2ccccc2)o1)N1CCCCC1,63.6% (active)
18,CCOC(=O)c1cc(NC(=O)c2cccnc2)ccn1,-78.8%
19,O=C(Nc1ccncc1)c1ccc([N+](=O)[O-])cc1Cl,23.1%
20,Cc1cc(C)n2nc(C(=O)OC(C)C(=O)c3cc(C)c(C)cc3C)nc2n1 (configuration not stated),4.08%
21,O=C(Nc1ccc(NC(=O)c2ccco2)c(Cl)c1)c1cccc([N+](=O)[O-])c1,0.794%
22,O=C(Nn1c(SCc2ccc([N+](=O)[O-])cc2)nc2ccccc2c1=O)c1ccc(F)cc1,51.9% (active)
23,Cc1ccc(S(=O)(=O)c2nnn3c2nc(N2CCN(c4ccccn4)CC2)c2ccccc23)cc1,30.6%

row,SMILES,activation
1,CCN1C(=O)[C@H]2[C@@H](c3ccc(-c4ccc(OC)cc4)cc3)N[C@@](Cc3ccccc3)(C(=O)OC)[C@H]2C1=O,22.5%
2,COc1ccc2c(c1)O/C(=C\c1ccccc1O)C2=O,61.8% (active)
3,O=C(c1ccc(NS(=O)(=O)c2ccc3[nH]c(=O)[nH]c3c2)cc1)N1CCCCC1,12.7%
4,Cc1cc(Oc2ccc(Cl)cc2)nc(SCC(=O)c2ccccc2)n1,2.82%
5,COc1ccc2c(Cl)c(C(=O)NCc3ccco3)sc2c1,59.8% (active)
6,Cn1c(CCN2CCCCCC2)nc2cc(NC(=O)Nc3ccccc3)ccc21,276% (active)
7,CC(C)c1cc(CN2CCOCC2)cc(C(C)C)c1O,4.46%
8,COc1ccc(C(=O)NCC2CCCN2S(=O)(=O)c2cccs2)cc1OC (configuration not stated),-9.4%
9,CCOc1ccc(NS(=O)(=O)c2ccc(C(=O)NC3CCN(Cc4ccccc4)CC3)cc2)cc1,-18.5%
10,Cc1ccc(S(=O)(=O)NCCSc2ccccc2)cc1[N+](=O)[O-],-0.244%
11,S=C(c1ccccc1)N1CCCC1,0.831%
12,Clc1ccc(COn2c(-c3ccc(Cl)cc3Cl)nc3ncccc32)cc1,-4.74%
13,CCOc1ccccc1OCC(=O)Nc1ccccc1C(=O)NC1CC1,-12.2%
14,CCOc1ccc(NC(=O)CN(C)C(=O)c2c(C)noc2C)cc1OCC,8.14%
15,CCOC(=O)c1sc(C)c2c1NC(C)(c1cccc3ccccc13)NC2=O (configuration not stated),97.8% (active)
16,CC1(c2nnc(Cc3ccccc3)o2)CC(c2ccccc2F)=NO1 (configuration not stated),4.53%
17,Cc1ccc(C(=O)/C=C/c2c(C)nn(-c3ccccc3)c2Cl)cc1,42.3%
18,COc1ccc(NC(=O)CN(C)C(=O)c2ccc(NC3CC3)c([N+](=O)[O-])c2)cc1,5.08%
19,Oc1ccc(-c2cccc(-c3ccc(O)cc3)c2)cc1,62% (active)
20,CC(=O)Nc1ccc(N2C(=O)C3C4C=CC(CC4)C3C2=O)cc1 (configuration not stated),6.25%
21,COc1ccccc1NC(=O)CCCc1c[nH]c2ccccc12,-2.42%
22,CCOc1cc(C(=O)Nc2ccc(S(=O)(=O)Nc3cnc4ccccc4n3)cc2)cc(OCC)c1OCC,9.73%
23,CCCCn1c(N)c(N(CCC(C)C)C(=O)c2ccc(COc3ccccc3)o2)c(=O)[nH]c1=O,7.06%

row,SMILES,activation
1,CCOC(=O)c1sc(-c2cccc([N+](=O)[O-])c2)cc1N,24.4%
2,O=C(NNC(=O)c1ccc(Cl)cc1Cl)c1cccs1,25.3%
3,CSc1nc(-c2ccccc2)nc(C(Cl)Cl)n1,84.8% (active)
4,COc1ccc2c(c1)C(=O)Nc1cc(Cl)ccc1N2,12.2%
5,Cc1ccc(C)c(OCCC(=O)OCC(=O)NC(=O)NCc2ccccc2)c1,-2.69%
6,O=C(NCCc1c[nH]c2ccccc12)c1cc2ccccc2oc1=O,62.1% (active)
7,Cn1cc([N+](=O)[O-])c(C(=O)Nc2cnn(Cc3ccc(F)cc3)c2)n1,65.1% (active)
8,O=C1CCCCC1Sc1ccc(Cl)cc1[N+](=O)[O-] (configuration not stated),8.24%
9,Cc1cccc(C2C3=C(CCCC3=O)N=C3c4ccccc4C(=O)C32)c1 (configuration not stated),78.2% (active)
10,Cc1ccccc1OCC(=O)NNC(=O)c1ccc(-n2cncn2)c([N+](=O)[O-])c1,4.89%
11,O=C(CCC(=O)OCc1ccc(Cl)cc1)Nc1ccccc1,10.6%
12,O=C(COC(=O)c1cnccn1)Nc1ccc(Cl)cc1C(F)(F)F,-12.3%
13,COC(=O)c1c(NC(=O)CN(c2ccc(C)c(C)c2)S(C)(=O)=O)sc2c1CCCC2,31.3%
14,Cc1ccc(Cc2nc(-c3cccc(C)c3)no2)cc1,17.5%
15,CNC(=O)COC(=O)c1cc(-c2ccc(OC)cc2)nc2ccccc12,31.1%
16,COC(=O)c1sc(NC(=O)c2csc3c2CCCC3)nc1C,30.2%
17,COc1cccc(N(CC(=O)N2CCc3ccccc3C2)S(C)(=O)=O)c1,69.4% (active)
18,CCc1ccc(CNC(=O)CCc2nc(-c3cccs3)no2)cc1,3.43%
19,CCOC(=O)N1CCN(C(=O)COc2ccc3oc4c(c3c2)CCCC4)CC1,-4.2%
20,COc1cc2c(cc1OC)C(Cc1cc(OC)c(OC)cc1[N+](=O)[O-])=NCC2,-5.53%
21,O=C(Nc1ccc(F)cc1)c1cc2c(s1)CCCC2,91.6% (active)
22,CCOC(=O)C(CCOc1cccc(CC)c1)C(=O)OCC,109% (active)
23,CC(C)(C)c1ccc(C(=O)NCc2ccco2)cc1,-17.1%
